Our source for the activation and Potency values is PubChem BioAssay (NCATS).

The structures appear in SMILES notation. Inconclusive results are not listed. A number with no mark means an inactive call. Active and inactive are the calls of the source. The call rests on the fitted dose curve; in most records, active means well fitted activation curve with a large enough effect; inconclusive means small, poorly fitted or top-dose-only effect; inactive means no such curve, though single readings can be large or run the other way.
Potency means the concentration at half of the fitted maximal effect.

Chain of Cellular tumor antigen p53 (Homo sapiens) (P04637 whole entry, looked up): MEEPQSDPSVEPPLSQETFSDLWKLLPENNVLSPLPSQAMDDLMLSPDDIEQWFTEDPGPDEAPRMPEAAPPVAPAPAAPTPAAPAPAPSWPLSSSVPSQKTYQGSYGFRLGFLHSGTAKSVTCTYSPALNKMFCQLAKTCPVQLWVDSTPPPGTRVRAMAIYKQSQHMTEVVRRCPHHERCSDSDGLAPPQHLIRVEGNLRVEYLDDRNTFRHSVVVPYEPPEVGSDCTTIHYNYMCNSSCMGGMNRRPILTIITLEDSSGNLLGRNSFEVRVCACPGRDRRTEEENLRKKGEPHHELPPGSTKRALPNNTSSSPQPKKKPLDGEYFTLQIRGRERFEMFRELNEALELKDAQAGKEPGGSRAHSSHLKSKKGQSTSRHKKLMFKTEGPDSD

The test concerns the target Cellular tumor antigen p53 (Homo sapiens) (UniProt P04637). The experiment in a line: Primary qHTS for small molecule compounds that upregulate eGFP-tagged delta133p53alpha (in N-terminal) cells. (AID 2060322). Further: nearly all actives have a fitted effect of over 75% in size.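 On activation: series mostly up to about 56 µM; 0% = DMSO vehicle and 100% = reference activator.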 Particulars: NCI-H358 eGFP-delta133p53alpha fluorescence, 24 h; activation: active compounds read high. A digest of the protocol: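 NCI-H358 cells pre-induced 24 h with 10 ng/ml doxycycline to express N-terminal eGFP-delta133p53alpha, then dosed 24 h at 37C without doxycycline; fixed, Hoechst-stained, GFP intensity by laser scanning cytometry, normalized to DMSO (0%) and 57.5 uM 5-azacytidine (100%).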
Regarding `COc1cc(O)cc(/C=C/c2cccc(O)c2)c1`, the activation is -8.93%.

In the case of `NC1CCC(Nc2cc(-c3cccc(NCc4cccc(F)c4)n3)c(Cl)cn2)CC1` (stereo not given), the Potency was 1.51 µM (active). On to `COc1ccccc1NC(=O)OCC1CCN(C(=O)OC(C)(C)C)CC1`, for which the activation was -5.67%.

For `Cc1c(O)cc2c(c1O)COC1(O)CCCOC21` (stereo not given), the activation is -17.6%. `CC1CCN(C(=O)CC#N)CC1N(C)c1ncnc2[nH]ccc12` (stereo not given): the activation was 1.79%. Still for that read-out and setting: the figure for `CC1=C2C(=O)C=C(CO)C2[C@H]2OC(=O)[C@H](C)[C@@H]2[C@@H](OC(=O)Cc2ccc(O)cc2)C1` (stereo not given in full) is -11.6%; for `CC(=O)O[C@@H]1CC2C(C)(C)C(=O)C=C[C@]2(C)C2CC[C@]3(C)C(=CC(=O)[C@@H]3c3ccoc3)[C@@]21C` (stereo not given in full) it is 1.53%. The same measure, in the same setting: the value for `CC1=CC(=O)CC(C)(C)[C@@]1(O)/C=C/C(C)O[C@@H]1O[C@H](CO)[C@@H](O)[C@H](O)[C@H]1O` (stereo not given in full) was 15.3%. In the case of `C/C=C(/C)C(=O)OC1C=C2C3C(C)C(C)C(OC(=O)C(C)C(C)O)CC3(C)CCC2(C)C2(C)CC(OC(C)=O)C3C(C)(C)C(O)C(=O)CC3(C)C12` (stereo not given), the activation was -17%. Still for that read-out and setting: the figure for `Nc1nc2c(nc(Br)n2[C@@H]2O[C@@H]3COP(=O)(O)O[C@H]3[C@H]2O)c(=O)[nH]1` is -14.3%; for `C[C@@H]1O[C@@H](O[C@H]2[C@H](O)[C@@H](O[C@@H]3O[C@H](CO)[C@@H](O)[C@H](O[C@@H]4O[C@H](CO)[C@@H](O)[C@H](O)[C@H]4O)[C@H]3O)[C@H](O[C@H]3CC[C@@]4(C)C(=CC[C@@H]5C4CC[C@@]4(C)C5C[C@@H]5OC6(CC[C@@](C)(CO[C@@H]7O[C@H](CO)[C@@H](O)[C@H](O)[C@H]7O)O6)[C@@H](C)[C@@H]54)C3)O[C@@H]2CO)[C@H](O)[C@H](O)[C@H]1OC1OC(CO)C(O)C(O)C1O` (stereo not given in full) it is 13%. The same measure, in the same setting: the figure for `Cc1cc(C(N)=O)ccc1-n1c(CCC(=O)O)ccc1-c1ccc(-n2ccnc2)cc1` is -2.68%. As for `O=C(O)Cc1cn([C@@H]2O[C@H](CO)[C@@H](O)[C@H](O)[C@H]2O[C@@H]2O[C@H](CO)[C@@H](O)[C@H](O)[C@H]2O)c2ccccc12`, the activation was 3.82%. Same read-out and setting: the figure for `CC1(C)CC[C@]2(C(=O)O[C@@H]3O[C@H](CO)[C@@H](O)[C@H](O)[C@H]3O)CC[C@]3(C)C(=CCC4[C@@]5(C)C[C@@H](O)[C@H](O)[C@@](C)(CO)C5CC[C@]43C)C2C1` (stereo not given in full) is 8.4%. The same measure, in the same setting: the figure for `C=C1C(=O)OC2CC(COC(=O)C(C)C)=C(C(C)CCCOC(C)=O)[C@@H](OC(C)=O)C12` (stereo not given in full) is 6.87%.

With `C=C1[C@H](OC(C)=O)[C@H]2[C@@H](OC(=O)c3ccccc3)[C@@H](C)C[C@]2(O)[C@@H](OC(C)=O)[C@H](C)/C=C/C(C)(C)C(=O)[C@H](OC(C)=O)[C@H]1OC(C)=O`, the activation is -3.57%.

In the case of `C[C@@]12CC3(S(=O)(=O)O)OC(O1)[C@]1(COC(=O)c4ccccc4)[C@H]3C[C@]21O[C@@H]1O[C@H](CO)[C@@H](O)[C@H](O)[C@H]1O`, the activation is 14.5%. Regarding `COc1cc(/C=C2\CC[C@H]3COC[C@@H](c4cc(F)c(F)c(F)c4)N3C2=O)ccc1-n1cnc(C)c1`, the activation was -13.7%.

On to `CC(=O)O[C@@H]1[C@H](O[C@@H]2OC[C@](O)(CO)[C@H]2O)[C@@H](O[C@@H]2O[C@@H](C)[C@H](O)[C@@H](O[C@@H]3O[C@H](CO)[C@@H](O)[C@H](O)[C@H]3O)[C@H]2O)[C@H](OC(=O)[C@]23CCC(C)(C)C[C@H]2C2=CCC4[C@@]5(C)C[C@H](O)[C@H](O[C@@H]6O[C@H](C(=O)O)[C@@H](O)[C@H](O)[C@H]6O)[C@@](C)(C(=O)O)C5CC[C@@]4(C)[C@]2(C)CC3)O[C@@H]1C` (stereo not given in full), for which the activation was -16.8%. The same measure, in the same setting: the value for `C1=Cc2ccccc2C(=C2CCN(CCCCc3nn[nH]n3)CC2)c2ccccc21` was -3%. Same read-out and setting: the figure for `CC(C)=CCCC1(C)Oc2cc3c(c4c2C2C(O4)C(C)(O)CCC21)CN(C(CCC(=O)O)C(=O)O)C3=O` (stereo not given) is -3.05%. With `COc1cc2c(cc1OC)CC(=O)N(CCCNC[C@H]1Cc3cc(OC)c(OC)cc31)CC2`, the activation is -11.7%. Still for that read-out and setting: the figure for `COC(=O)[C@]1(C)CCC[C@@]2(C)[C@@H]3CC[C@@H]4C[C@@]3(CC[C@@H]21)C[C@H]4C(=O)O` is -17.6%.

Consider `CC1(C)CC[C@]2(C(=O)O[C@@H]3O[C@H](CO[C@@H]4O[C@H](CO)[C@@H](O)[C@H](O)[C@H]4O)[C@@H](O)[C@H](O[C@@H]4O[C@H](CO)[C@@H](O)[C@H](O)[C@H]4O)[C@H]3O)CC[C@]3(C)C(=CCC4[C@@]5(C)CC[C@H](O[C@@H]6OC[C@@H](O)[C@H](O)[C@H]6O)[C@@](C)(C(=O)O)C5CC[C@]43C)[C@@H]2C1` (stereo not given in full), for which the activation is 0%. Same read-out and setting: the figure for `CC1(C)CCCC2(C)C1C(=O)C=C(C(=O)O)C2(O)C(=O)O` (stereo not given) is 41.2%. Turning to `CCN(CC)c1ccc2c(O)c(C=Nc3ccc(CC(=O)O)c(-c4c5c(nc6ccccc46)CCC(C(=O)NN)C5)c3)c(=O)oc2c1` (stereo not given), the Potency was 5.36 µM (active). Consider `COc1ccc(/C=C/C(=O)O[C@@H]2[C@@H](O[C@@H]3O[C@H](CO)[C@@H](O)[C@H](O)[C@H]3O)[C@@H](O)[C@H](O[C@H]3C4C=CO[C@@H](O[C@@H]5O[C@H](CO)[C@@H](O)[C@H](O)[C@H]5O)C4[C@@]4(CO)O[C@@H]34)O[C@H]2C)cc1` (stereo not given in full), for which the activation was -9.92%. The same measure, in the same setting: the figure for `CC(C)=CCC[C@](C)(O[C@@H]1O[C@H](CO[C@@H]2O[C@@H](CO)[C@H](O)[C@H]2O[C@@H]2OC[C@@H](O)[C@H](O)[C@H]2O)[C@@H](O)[C@H](O)[C@H]1O)[C@H]1CC[C@]2(C)[C@@H]1[C@H](O)CC1[C@@]3(C)CC[C@H](O[C@@H]4O[C@H](CO)[C@@H](O)[C@H](O)[C@H]4O[C@@H]4O[C@H](CO)[C@@H](O)[C@H](O)[C@H]4O)C(C)(C)C3CC[C@]12C` (stereo not given in full) is -6.87%. Same read-out and setting: the figure for `Cc1ccc(C)c(NC(=O)[C@@H]2CCCN2S(=O)(=O)c2cccc3cccnc23)c1` is -4.33%; for `C=CC1(C)CC(O)C(C(=C)C(=O)OC)C(O)C1C(=C)CO` (stereo not given) it is -14.5%. In the case of `COc1cc(C(=O)OC[C@@]2(O)CO[C@@H](O[C@H]3[C@H](Oc4ccc(C(=O)O)cc4OC)O[C@H](CO)[C@@H](O)[C@@H]3O)[C@@H]2O)ccc1O`, the activation was -13.7%. On the same count and under the same terms, the value for `O=C(/C=C/c1ccc(O)cc1)O[C@H]1[C@H](OC2CCCCC2O)O[C@H](CO)[C@@H](O)[C@@H]1O` (stereo not given in full) was -11.5%.

With `O=C(Nc1ccc(N(Cc2ccsc2)C(=O)Cn2nnc3ccccc32)cc1)C1CC1`, the activation is 11.6%.

With `CC1CC(=O)C2=C(O1)OC1(C)CCC3C(C)(C)C=CC(=O)C3(C)C1C2` (stereo not given), the activation was -29.5%. Still for that read-out and setting: the figure for `OC[C@H]1O[C@@H](OCCc2ccccc2)[C@H](O)[C@@H](O)[C@@H]1O` is -2.29%; for `Nc1nc(O)c(C2=C3C(=Nc4ccccc43)C(=O)NCC2)[nH]1` it is -1.79%. On the same count and under the same terms, the figure for `COC(=O)C1=CO[C@@H](O[C@@H]2O[C@H](CO)[C@@H](O)[C@H](O)[C@H]2O)[C@H]2[C@@H]1[C@H](O)C[C@]2(C)O` is 3.57%; for `CCOc1ccc(-c2nn3ncccc3c2-c2ccc(S(C)(=O)=O)cc2)cc1` it is -4.46%.

For the molecule `CC1(C)OC[C@H](NC(=O)Nc2ccc(Br)cc2Br)[C@H](c2ccccc2)O1`, the Potency is 19 µM (active). Take `CC1CCC2(CO)C(C(=O)O)=CCCC2C1(C)CCc1ccoc1` (stereo not given): the activation is 14.3%.
